Results on 53 compounds are retold here after ChEMBL document CHEMBL3988442, “University of Dundee, Small-Polar-MMV Screening Library” (2021).

About 25 (0.04%) of roughly 68,000 compounds showed an effect of 50% or more. Only a selection was taken, and strong results are over-represented in it overall.

The experiment addresses T1, Methionyl-tRNA synthetase, putative (Leishmania donovani (strain BPK282A1)) (UniProt E9BF75).
T1 sequence (whole entry): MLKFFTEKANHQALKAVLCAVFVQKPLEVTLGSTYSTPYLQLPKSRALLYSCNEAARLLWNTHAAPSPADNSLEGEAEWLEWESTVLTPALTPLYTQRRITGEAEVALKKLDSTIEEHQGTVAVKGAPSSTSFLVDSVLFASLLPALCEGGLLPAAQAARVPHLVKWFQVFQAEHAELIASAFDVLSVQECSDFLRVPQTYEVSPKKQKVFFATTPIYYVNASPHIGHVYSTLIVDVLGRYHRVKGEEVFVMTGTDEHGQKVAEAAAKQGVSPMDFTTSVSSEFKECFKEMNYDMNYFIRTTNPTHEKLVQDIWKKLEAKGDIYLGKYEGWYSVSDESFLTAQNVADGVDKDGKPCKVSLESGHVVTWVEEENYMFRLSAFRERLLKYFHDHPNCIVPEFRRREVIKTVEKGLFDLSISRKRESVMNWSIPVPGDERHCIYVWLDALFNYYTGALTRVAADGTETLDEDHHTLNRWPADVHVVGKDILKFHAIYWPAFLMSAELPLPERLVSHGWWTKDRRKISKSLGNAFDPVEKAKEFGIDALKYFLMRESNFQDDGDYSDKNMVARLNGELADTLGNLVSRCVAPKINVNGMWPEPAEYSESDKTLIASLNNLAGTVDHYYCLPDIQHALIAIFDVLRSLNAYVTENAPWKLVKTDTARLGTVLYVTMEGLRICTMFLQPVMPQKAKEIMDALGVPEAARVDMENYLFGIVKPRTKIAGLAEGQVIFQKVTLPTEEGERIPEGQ
The experiment can be described thus: Leishmania donovani Methionine tRNA synthetase (LdMetRS):v6. Primary screen assay. The class given is functional. Also noted: conc 80 nM, time 150 minutes.
Take `c1ccc(CN2CC[C@@H]3O[C@@H](COCC4CCOCC4)CC[C@@H]32)nc1`: the inhibition came to 10.1%.

Take `Cc1nc(CN(C)C(=O)c2ccc(Cn3cnnn3)cc2)cs1`: the inhibition was 123%.

For the compound `CNc1cc(-c2ccc(COCCN)cc2)c2cc[nH]c2n1`, the inhibition was 33.4%.

As for `Cc1noc([C@@]23CCO[C@@H]2CCN(C(=O)c2cc(C)c(C)s2)C3)n1`, the inhibition turned out to be 8.14%.

For the compound `CCc1cc(CN2C[C@H]3CC[C@@H]2CN(C2Cc4ccccc4C2)C3)on1`, the inhibition came to 18.8%.

Turning to `CCN1C[C@H]2C3(CCN(C(C)=O)CC3)CC[C@@]2(C(=O)N(C)C)C1`, the inhibition came to 1.68%.

On to `CNc1cc(-c2cccc(CN)c2)c2cc[nH]c2n1`, for which the inhibition worked out at 53%.

Take `O=C1CC[C@H]2CN(c3ncccc3F)CC[C@H]2N1CCc1ccccc1`: the inhibition turned out to be -0.347%.

As to `CCc1[nH]c2c(CNc3cncc(C(=O)N(C)C)n3)cc(C)cc2c1C`, the inhibition was 32.3%.

Take `COc1cc(CN2CCN(CC3CC3)[C@@H]3CS(=O)(=O)C[C@@H]32)cc(OC)c1`: the inhibition amounted to 7.26%.

Consider `O=C(NCc1ccco1)[C@@]12CCO[C@@H]1CCN(Cc1ccccn1)C2`, for which the inhibition is 16.3%.

As to `O=S(=O)(CCSc1nccn1C1CC1)c1ccccc1`, the inhibition came to -9.32%.

With `NC1CCN(C2CCN(c3ccc(-c4ccco4)cc3)CC2)CC1`, the inhibition is 42.5%.

Turning to `CNC1CCN(C2CCN(c3ccc(-c4ccco4)cc3)CC2)CC1`, the inhibition was determined as 21%.

Consider `O=C(NC1CC1)[C@H]1C[C@@H]2CCN(Cc3ccc4c(c3)OCO4)C[C@@H]2O1`, for which the inhibition turned out to be 1.31%.

On to `Cc1oc(C(C)C)cc1C(=O)N1C[C@H]2CC[C@@H]1CN(c1ncccn1)C2`, for which the inhibition was 7.9%.

In the case of `Cc1cnn(CCNCc2c(C)nn(-c3ccccc3)c2C)c1`, the inhibition worked out at 121%.

For `CC(C)NC(=O)[C@H]1C[C@@H]2[C@@H](C1)OCCN2Cc1ccsc1`, the inhibition is 10.1%.

Take `Cc1cnn(CCNCc2c(C)nn(C)c2Cl)c1`: the inhibition came to 15.4%.

For the compound `CC(C)=CCN1C[C@@H]2CN(C(=O)c3cnccc3C)C[C@]2(C(=O)O)C1`, the inhibition is 8.52%.

For `O=C(N1CCC(O)(C(F)(F)F)C1)C1(c2ccc(Cl)cc2)CC1` (stereo not drawn), the inhibition turned out to be 8.1%.

Turning to `O=C([C@@H]1C[C@H]2[C@H](CCN2Cc2nccs2)O1)N1CCOCC1`, the inhibition was found to be 12.4%.

Regarding `O=C(C[C@@H]1COC[C@H]2CN(Cc3ccc(F)cc3)C[C@@H]12)N1CCCCO1`, the inhibition is 12.9%.

Turning to `Cc1cnn(CCNCc2c(C)nn(CCO)c2C)c1`, the inhibition turned out to be 105%.

`Cc1cnn(CCNCc2c(C)nn(Cc3ccccc3)c2C)c1`: the inhibition was 9.32%.

Take `O=C(NC1CC1)N1C[C@@H]2CCN(C(=O)c3cscn3)[C@@H]2C1`: the inhibition is 0.546%.

As to `Cc1nc(C)n(CC2CCCN2Cc2nc(N)c3ccccc3n2)n1` (stereo not drawn), the inhibition is 11.2%.

On to `CCS(=O)(=O)NC[C@]12COC[C@H]1CN(Cc1ccsc1)C2`, for which the inhibition is 7.3%.

Take `CN(C)CCN1C[C@@H]2CN(S(=O)(=O)c3ccccc3)C[C@@H]2C1=O`: the inhibition turned out to be 17.1%.

Turning to `C=C1C(C)(C)[C@H]2CC[C@]1(C(=O)N1CCC(Cn3cc(CO)nn3)CC1)C2`, the inhibition came to 11.7%.

For `CC1COc2ccccc2N1C(=O)CCc1cscn1` (stereo not drawn), the inhibition turned out to be 59%.

With `CNC(=O)[C@@H]1[C@@H](c2ccccc2)CN2CCN(Cc3ccco3)C[C@H]12`, the inhibition was found to be 0.822%.

On to `Cn1cc(CN2CCO[C@H]3C(Cn4cccn4)CC[C@@H]32)cn1` (stereo partly drawn), for which the inhibition came to 11.4%.

For the compound `O=C(NCC1CCOCC1)[C@@H]1CC[C@@H]2[C@@H](CCN2Cc2ccncc2)O1`, the inhibition is 19.3%.

On to `Cc1nc(CC(=O)N2c3ccccc3OCC2C)cs1` (stereo not drawn), for which the inhibition was 6.21%.

Consider `CNS(=O)(=O)c1ccc(CNC(=O)C2CCCO2)cc1` (stereo not drawn), for which the inhibition is -0.269%.

Consider `O=C1C[C@H]2CC[C@@H](CN1)N2C(=O)CCc1ccc2c(c1)OCO2`, for which the inhibition amounted to 17%.

`CCN1C(=O)[C@]2(CC[C@@H]3CN(S(=O)(=O)CC(C)C)C[C@@H]32)N=C1C`: the inhibition was determined as 16.2%.

With `COCCNC(=O)c1ccc2ccc(N(C)CC3CC3)n2c1`, the inhibition is 22.1%.

`N#Cc1cccc(CN2C[C@H](NC(=O)C3CC3)[C@H]3OCCC[C@H]32)c1`: the inhibition was 10.6%.

For the compound `O=C(N1CCCC(n2cncn2)C1)C1(c2ccc(Cl)cc2)CCC1` (stereo not drawn), the inhibition was 15.4%.

For the compound `CS(=O)(=O)N1C[C@@H]2COC[C@]2(C(=O)NCCc2cccs2)C1`, the inhibition came to 3.36%.

For the compound `CC1=N[C@@]2(CC[C@@H]3CN(Cc4ccccc4C)C[C@@H]32)C(=O)N1CC1CC1`, the inhibition worked out at 6.09%.

Take `CNC(=O)[C@@H]1C[C@H]2CN(C(=O)c3ccco3)C[C@H]2N1C(C)C`: the inhibition came out at 14.5%.

In the case of `Cc1cccnc1NC(=O)NCc1ccc(N2CCNC(=O)C2)cc1`, the inhibition was 50.6%.

As to `Cc1cncc(C(=O)N2C[C@H]3CCC[C@@]3(COc3ccccn3)C2)c1`, the inhibition was found to be 8.5%.

As to `Cc1oncc1C(=O)N1CC[C@H]2[C@@H]1CCC(=O)N2CC1CCOCC1`, the inhibition was 13.7%.

Turning to `O=C(N1CCOCC(O)C1)C1(c2ccc(Cl)cc2)CCC1` (stereo not drawn), the inhibition was determined as 123%.

In the case of `c1coc(CN2CCO[C@H]3[C@H](OCC4CC4)CC[C@@H]32)c1`, the inhibition was 13.7%.

Take `Cc1cccc(C(=O)N2C[C@H]3CC[C@@H]2CN(S(=O)(=O)N(C)C)C3)n1`: the inhibition worked out at 19.9%.

As for `CC(CN1CCCC1=O)NC(=O)c1ccc(-c2ccco2)[nH]c1=O` (stereo not drawn), the inhibition is 16.8%.

For `O=C1NC(c2ccccc2)=N[C@@]12CC[C@@H]1CN(S(=O)(=O)C3CC3)C[C@@H]12`, the inhibition was 6.19%.

With `Cc1nnc([C@H]2C[C@H]3CN(C(=O)Cc4ccc(F)cc4)CC[C@@H]3O2)o1`, the inhibition is 18.5%.
